Only some compounds are listed: those with a hit (about 1.1% of all), similar ones and a draw of the others.
HTR5A inv ctr: HTR5A inverse agonism, opioid heterodimer counter-screen; P47898; HTR5A cell line, luminescence; inhibition, % at 9.3 µM; 0.083% of 340,000 active; AID 504634; in the data active = inhibition mostly above about 23%, no sharp cut-off; inactive = mostly below about 18%
Target sequence (P47898 whole entry, looked up): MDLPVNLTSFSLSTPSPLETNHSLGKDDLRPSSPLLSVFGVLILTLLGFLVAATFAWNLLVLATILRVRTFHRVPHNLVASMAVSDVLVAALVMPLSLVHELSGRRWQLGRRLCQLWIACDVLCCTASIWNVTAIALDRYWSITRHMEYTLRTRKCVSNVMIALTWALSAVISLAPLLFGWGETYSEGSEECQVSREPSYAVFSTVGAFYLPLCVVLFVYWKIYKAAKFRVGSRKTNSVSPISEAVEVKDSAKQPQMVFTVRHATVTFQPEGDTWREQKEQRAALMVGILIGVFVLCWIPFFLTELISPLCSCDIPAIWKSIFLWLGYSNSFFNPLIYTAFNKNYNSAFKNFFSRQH
MOR-DOR inv ag: inverse agonist of human OPRM1-OPRD1 heterodimerization | cell-based MOR-DOR heterodimer luminescence, inverse agonism | 0.21% of 340,000 active | P35372+P41143 | AID 504357 | inhibition, % at 9.3 µM; in the data active = inhibition above about 22%, passing the limit was not always enough
HTR5A ag ctr: counter-screen for OPRM1-OPRD1 agonists: human HTR5A agonism. P47898. HTR5A agonist assay, luminescence, cell-based. activation, % at 9.3 µM. 0.61% of 340,000 active; in the data active = activation mostly above about 9.5%, no sharp cut-off; inactive = mostly below about 7.6%
MOR-DOR ag-1: OPRM1-OPRD1 heterodimerization agonism; P35372+P41143; cells, luminescence; activation, % at 9.3 µM; 0.3% of 340,000 active
MOR-DOR ag-2: counter-screen for HTR5A agonists: OPRM1-OPRD1 heterodimerization agonism | shares compounds with HTR5A ag ctr | U2OS counter-screen cells, complementation luminescence, 3 h | activation, % at 9.3 µM | 13% of 800 active | AID 504913
HTR5A ag confirm: HTR5A (human) agonism, confirmation | shares compounds with HTR5A ag ctr | HTR5A agonist cell assay, luminescence | activation, % at 9.3 µM | 17% of 800 active | AID 504915; in the data active = activation above about 17%
Each line names hits and unclear results; the compound was inactive in the other large screens (follow-up assays come after a bar, where shown). Cut-off read from the data, not from the text of the source, unless noted: active = activation above about 18%; inactive = the rest.

Cc1ccc(S(=O)(=O)NN=C2C3CC4CC(C3)CC2C4)cc1[N+](=O)[O-]	none
O=C(Cc1cccc(C(F)(F)F)c1)Nc1cc(S(=O)(=O)N2CCOCC2)ccc1N1CCCC1	none
CCCCC(=O)Nc1ccc(Br)cc1C(=O)O	none
O=C(NC1CCCN(CCc2ccccc2)C1)c1c[nH]c2ccccc12 (stereo not given)	none
Cc1ccc(S(=O)(=O)NN=C2C3CC4CC(C3)CC2C4)cc1	HTR5A ag ctr 15 | MOR-DOR ag-2 inactive | HTR5A ag confirm inactive
Cc1ccc(-n2c(O)c(C=NC3CCS(=O)(=O)C3)c3ccccc3c2=O)cc1C (stereo not given)	HTR5A ag ctr 15 | MOR-DOR ag-2 inactive | HTR5A ag confirm inactive
COC(=O)c1ccc(-c2cc(C(=O)O)c3cc4c(cc3n2)OCCO4)cc1	HTR5A ag ctr 17 | MOR-DOR ag-2 inactive | HTR5A ag confirm inactive
COc1cccc(NC(=O)COc2ccc(S(=O)(=O)NC(C)C)cc2)c1	HTR5A ag ctr 15 | MOR-DOR ag-2 inactive | HTR5A ag confirm inactive
CCOc1ccccc1Nc1nc2ccccc2n2cnnc12	none
COC(=O)CCCC1=CC2=C(c3ccccc3)C(=O)C(C)(OC(=O)C3CCCC3)C(=O)C2=CN1CCc1c[nH]c2ccccc12 (stereo not given)	HTR5A ag ctr 15 | MOR-DOR ag-2 inactive | HTR5A ag confirm inactive
O=C(Oc1c(Cl)cc(Cl)c2cccnc12)c1cccs1	HTR5A ag ctr 17 | MOR-DOR ag-2 inactive | HTR5A ag confirm inactive
O=S(=O)(c1ccccc1)N1CCN(C(=S)NC2CCCC2)CC1	none
CCOc1ccc2nc(NC(=O)Nc3ccccc3)sc2c1	HTR5A ag ctr 20 | MOR-DOR ag-2 inactive | HTR5A ag confirm inactive
Cn1cccc1C(=O)NC(=O)COC(=O)CNS(=O)(=O)c1ccc(Br)cc1	HTR5A ag ctr 17 | MOR-DOR ag-2 inactive | HTR5A ag confirm inactive
Cn1cc(C(=O)NCC2COc3ccccc3O2)c(=O)c2cc(S(=O)(=O)N3CCCCC3)ccc21 (stereo not given)	HTR5A ag ctr 49 | MOR-DOR ag-2 inactive | HTR5A ag confirm inactive
Cc1nc(NC(=O)COc2ccccc2)sc1C(=O)Nc1cccc(Cl)c1	HTR5A ag ctr 18 | MOR-DOR ag-2 inactive | HTR5A ag confirm inactive
COc1ccc2[nH]cc(CCNC(=O)C3CCCO3)c2c1 (stereo not given)	HTR5A ag ctr 42 | MOR-DOR ag-2 inactive | HTR5A ag confirm 35
COc1ccc(/C=N\NC(=O)c2cc(OCC(F)(F)F)ccc2OCC(F)(F)F)cc1	none
CCCn1c(SCC(=O)N2N=C3/C(=C/c4ccc(OC)cc4)CCCC3C2c2ccc(OC)cc2)n[nH]c1=O (stereo not given)	HTR5A ag ctr 23 | MOR-DOR ag-2 26 | HTR5A ag confirm inactive
CC(C)(C)c1cc(C(=O)NNC(=O)Nc2ccccc2)n(Cc2ccccc2)n1	none
CC(C)(C)OC(=O)N1CCC(NC(=O)c2ncn(Cc3ccccc3)c2C(=O)NC2CCN(C(=O)OC(C)(C)C)CC2)CC1	HTR5A ag ctr 15 | MOR-DOR ag-2 inactive | HTR5A ag confirm inactive
Cc1noc(C)c1COc1ccc(C(=O)OCC(=O)Nc2c(C)n(C)n(-c3ccccc3)c2=O)cc1	none
CCNC(COC(=O)c1ccc([N+](=O)[O-])cc1)C1CCCCC1 (stereo not given)	none
c1ccc(-c2cc(-c3nnc4n3N=C(c3ccc5ccccc5c3)CS4)[nH]n2)cc1	HTR5A ag ctr 15 | MOR-DOR ag-2 inactive | HTR5A ag confirm inactive
Cc1ccc2[nH]c(C)c(/C=N/Nc3nc4ccccc4s3)c2c1	HTR5A ag ctr 20 | MOR-DOR ag-2 inactive | HTR5A ag confirm inactive
CN1C[C@H](C(=O)NC2(C)OC3(O)[C@@H]4CCCN4C(=O)[C@H](Cc4ccccc4)N3C2=O)CC2c3cccc4[nH]cc(c34)C[C@H]21 (stereo not given in full)	HTR5A ag ctr 32 | MOR-DOR ag-2 inactive | HTR5A ag confirm 63
COc1ccc(NC(=S)N2CCCN(Cc3cccc(Cl)c3)C2)cc1	HTR5A ag ctr 48 | MOR-DOR ag-2 167 | HTR5A ag confirm inactive
COc1ccc(/C=C(/C(=O)c2cccs2)N2C=CC=CC2=C(C#N)C#N)cc1	none
Cc1cc([N+](=O)[O-])nn1CC(=O)N(C)C1CCCCC1	none
COc1ccc(NC(=O)CN(C)C(=O)/C=C/c2ccc(OCc3ccccc3)cc2)cc1	HTR5A ag ctr 24 | MOR-DOR ag-2 inactive | HTR5A ag confirm inactive
COc1cc(/C=C2/SC(=NCc3ccccc3)N(Cc3ccccc3)C2=O)ccc1O	none

Assay outcomes (PubChem)
